This passage reports binding signal results from article PMC7862700, “An all-to-all approach to the identification of sequence-specific readers for epigenetic DNA modifications on cytosine”.

Assay in all cases: DAPPL (digital affinity profiling via proximity ligation, sequencing); 10 mM Tris-HCl pH 7.5, 50 mM NaCl, 1 mM DTT, 4% glycerol, room temperature, 30 min; GST-TFs on glutathione beads, 16-mer random dsDNA library, 0.1% formaldehyde crosslink after washing; high values mean tight binding
Test [1] has as its target T1, FEV (Homo sapiens, UniProt Q99581 1-238).
T1 sequence: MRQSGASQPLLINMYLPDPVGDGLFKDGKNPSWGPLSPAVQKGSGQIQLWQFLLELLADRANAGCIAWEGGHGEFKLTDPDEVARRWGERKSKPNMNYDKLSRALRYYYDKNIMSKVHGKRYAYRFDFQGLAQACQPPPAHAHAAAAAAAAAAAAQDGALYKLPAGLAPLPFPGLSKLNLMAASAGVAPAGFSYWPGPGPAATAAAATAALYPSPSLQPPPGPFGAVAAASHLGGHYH
Particulars: protein: recombinant; tags: N-terminal GST; dsDNA, one strand shown. The method in brief: (§1)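 Binding signal is each hexamer's read frequency for a factor divided by its frequency in the tag-only sample. The factors were GST-fused human transcription factors from yeast, captured on glutathione beads, DNA-barcoded and pooled with that sample. Pools were incubated with 200 nmole of a random double-stranded 16-mer DNA library in Tris/NaCl/DTT/glycerol buffer at room temperature for 30 min, then washed, crosslinked with 0.1% formaldehyde, proximity-ligated with BsaI/T4 ligase (1 h, 37 °C), PCR-amplified and sequenced on an Illumina NextSeq500.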

The target in test [2] is ETV5 (Homo sapiens, UniProt P41161 1-510). Particulars: protein: recombinant; tags: N-terminal GST; dsDNA, one strand shown. The method in brief:
as §1

Test [3] addresses HSF1 (Homo sapiens, UniProt Q00613 1-529). As to conditions: protein: recombinant; tags: N-terminal GST; chain copies: 3; dsDNA, one strand shown. In outline:
as §1

For test [4], the target named is T2, SPIC (Homo sapiens, UniProt Q8N5J4 1-248).
T2 sequence: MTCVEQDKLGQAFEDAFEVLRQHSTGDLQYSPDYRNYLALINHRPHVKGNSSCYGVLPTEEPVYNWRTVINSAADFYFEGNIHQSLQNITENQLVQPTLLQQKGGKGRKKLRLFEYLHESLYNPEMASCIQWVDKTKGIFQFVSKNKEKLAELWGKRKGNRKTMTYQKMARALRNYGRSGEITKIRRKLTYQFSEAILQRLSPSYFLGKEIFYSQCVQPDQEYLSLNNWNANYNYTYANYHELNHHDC
Particulars: protein: recombinant; tags: N-terminal GST; dsDNA, one strand shown. The method in brief:
as §1

Test [5] addresses ELF4 (Homo sapiens, UniProt Q99607 1-663). As to conditions: protein: recombinant; tags: N-terminal GST; dsDNA, one strand shown. In outline: as §1
Test [6] has as its target T3, ELK4 (Homo sapiens, UniProt P28324-2 1-405).
T3 sequence: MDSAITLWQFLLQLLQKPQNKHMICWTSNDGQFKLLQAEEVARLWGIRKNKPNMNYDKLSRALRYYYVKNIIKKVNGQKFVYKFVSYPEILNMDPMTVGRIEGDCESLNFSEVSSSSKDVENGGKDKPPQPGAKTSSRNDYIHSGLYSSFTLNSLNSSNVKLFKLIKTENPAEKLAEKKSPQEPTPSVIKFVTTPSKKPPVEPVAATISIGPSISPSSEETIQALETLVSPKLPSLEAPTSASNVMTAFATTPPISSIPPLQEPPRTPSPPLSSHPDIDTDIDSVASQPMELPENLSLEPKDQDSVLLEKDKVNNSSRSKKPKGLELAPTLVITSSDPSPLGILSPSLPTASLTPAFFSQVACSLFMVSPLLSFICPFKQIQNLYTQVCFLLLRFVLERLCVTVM
Particulars: protein: recombinant; tags: N-terminal GST; dsDNA, one strand shown. The method in brief: as §1

In test [7] the target is T4, ETV2 (Homo sapiens, UniProt O00321 1-342).
T4 sequence: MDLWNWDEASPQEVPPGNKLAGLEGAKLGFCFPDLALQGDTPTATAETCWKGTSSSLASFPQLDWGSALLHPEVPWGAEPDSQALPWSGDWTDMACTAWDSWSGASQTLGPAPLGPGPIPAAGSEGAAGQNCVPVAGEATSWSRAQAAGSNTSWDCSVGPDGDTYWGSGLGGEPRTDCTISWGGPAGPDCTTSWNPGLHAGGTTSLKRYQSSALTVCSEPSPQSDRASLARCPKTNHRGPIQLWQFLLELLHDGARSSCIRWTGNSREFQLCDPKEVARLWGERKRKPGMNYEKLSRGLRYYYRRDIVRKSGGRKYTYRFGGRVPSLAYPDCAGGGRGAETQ
Particulars: protein: recombinant; tags: N-terminal GST; dsDNA, one strand shown. In outline:
as §1

In test [8] the target is T5, ELF3 (Homo sapiens, UniProt P78545 1-371).
T5 sequence: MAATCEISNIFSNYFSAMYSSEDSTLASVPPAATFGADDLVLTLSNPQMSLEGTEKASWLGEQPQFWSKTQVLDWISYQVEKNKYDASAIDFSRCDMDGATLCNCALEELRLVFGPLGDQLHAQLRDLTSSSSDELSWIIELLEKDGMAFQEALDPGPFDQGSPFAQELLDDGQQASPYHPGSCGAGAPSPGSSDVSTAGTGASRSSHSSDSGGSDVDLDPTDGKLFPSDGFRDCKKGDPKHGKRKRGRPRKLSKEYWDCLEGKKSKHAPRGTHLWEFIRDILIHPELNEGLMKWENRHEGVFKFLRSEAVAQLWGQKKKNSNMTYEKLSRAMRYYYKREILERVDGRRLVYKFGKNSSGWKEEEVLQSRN
As to conditions: protein: recombinant; tags: N-terminal GST; dsDNA, one strand shown. In outline:
as §1

Test [9] has as its target CRX (Homo sapiens, UniProt O43186 1-299). Particulars: protein: recombinant; tags: N-terminal GST; dsDNA, one strand shown. The method in brief:
as §1

In test [10] the target is ETV1 (Homo sapiens, UniProt P50549 1-477). Particulars: protein: recombinant; tags: N-terminal GST; dsDNA, one strand shown. The method in brief:
as §1

In test [11] the target is T6, ERF (Homo sapiens, UniProt P50548 1-548).
T6 sequence: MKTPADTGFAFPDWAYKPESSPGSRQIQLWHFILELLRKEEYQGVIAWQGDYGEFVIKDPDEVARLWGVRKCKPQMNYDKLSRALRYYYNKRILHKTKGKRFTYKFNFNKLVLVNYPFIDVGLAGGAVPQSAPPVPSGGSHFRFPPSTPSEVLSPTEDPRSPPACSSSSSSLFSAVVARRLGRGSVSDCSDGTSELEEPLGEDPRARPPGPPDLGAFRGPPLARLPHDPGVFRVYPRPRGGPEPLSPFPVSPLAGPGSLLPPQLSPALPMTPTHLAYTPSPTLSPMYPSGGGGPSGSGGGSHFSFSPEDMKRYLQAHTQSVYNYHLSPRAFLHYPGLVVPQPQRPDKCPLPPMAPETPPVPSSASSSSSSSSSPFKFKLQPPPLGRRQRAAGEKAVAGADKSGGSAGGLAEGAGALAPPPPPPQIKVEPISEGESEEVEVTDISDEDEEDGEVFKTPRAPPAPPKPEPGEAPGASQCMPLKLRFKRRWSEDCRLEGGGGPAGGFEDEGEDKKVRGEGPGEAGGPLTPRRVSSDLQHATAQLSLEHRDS
Particulars: protein: recombinant; tags: N-terminal GST; dsDNA, one strand shown. In outline: as §1

For test [12], the target named is T7, ETV3L (Homo sapiens, UniProt Q6ZN32 1-361).
T7 sequence: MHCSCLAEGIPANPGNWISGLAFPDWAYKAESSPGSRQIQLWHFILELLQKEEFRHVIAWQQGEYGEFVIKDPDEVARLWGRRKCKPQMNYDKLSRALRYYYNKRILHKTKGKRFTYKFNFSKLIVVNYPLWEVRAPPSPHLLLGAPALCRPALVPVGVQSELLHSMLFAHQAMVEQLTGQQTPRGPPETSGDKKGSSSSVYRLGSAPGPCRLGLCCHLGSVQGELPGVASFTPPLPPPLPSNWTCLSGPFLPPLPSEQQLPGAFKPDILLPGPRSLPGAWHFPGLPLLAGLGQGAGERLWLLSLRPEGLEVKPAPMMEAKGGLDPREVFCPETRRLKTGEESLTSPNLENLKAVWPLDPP
Particulars: protein: recombinant; tags: N-terminal GST; dsDNA, one strand shown. In outline:
as §1

Test [13] concerns the target T8, ETS2 (Homo sapiens, UniProt P15036 1-469).
T8 sequence: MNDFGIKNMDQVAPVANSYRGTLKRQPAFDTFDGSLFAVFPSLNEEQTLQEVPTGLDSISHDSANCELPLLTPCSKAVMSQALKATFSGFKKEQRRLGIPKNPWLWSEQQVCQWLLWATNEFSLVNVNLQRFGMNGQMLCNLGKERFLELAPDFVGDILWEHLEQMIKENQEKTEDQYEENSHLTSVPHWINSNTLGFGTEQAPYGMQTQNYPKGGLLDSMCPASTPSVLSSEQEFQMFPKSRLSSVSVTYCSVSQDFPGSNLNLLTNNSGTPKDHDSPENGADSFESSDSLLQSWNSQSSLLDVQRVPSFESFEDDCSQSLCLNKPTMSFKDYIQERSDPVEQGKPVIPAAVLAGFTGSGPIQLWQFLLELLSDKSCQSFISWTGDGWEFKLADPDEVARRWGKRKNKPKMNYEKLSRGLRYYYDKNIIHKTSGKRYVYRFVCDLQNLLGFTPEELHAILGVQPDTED
Particulars: protein: recombinant; tags: N-terminal GST; dsDNA, one strand shown. In outline: as §1

Test [14] addresses T9, SPDEF (Homo sapiens, UniProt O95238 1-335).
T9 sequence: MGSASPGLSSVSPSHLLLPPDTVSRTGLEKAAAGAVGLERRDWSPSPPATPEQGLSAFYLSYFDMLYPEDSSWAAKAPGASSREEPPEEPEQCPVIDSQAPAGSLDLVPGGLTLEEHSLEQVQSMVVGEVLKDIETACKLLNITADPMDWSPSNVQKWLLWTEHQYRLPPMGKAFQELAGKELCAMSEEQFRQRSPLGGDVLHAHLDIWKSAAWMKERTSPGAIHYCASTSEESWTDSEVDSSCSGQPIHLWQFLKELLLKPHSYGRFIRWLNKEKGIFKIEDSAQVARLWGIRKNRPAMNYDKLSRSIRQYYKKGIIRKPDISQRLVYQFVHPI
Particulars: protein: recombinant; tags: N-terminal GST; dsDNA, one strand shown. The method in brief:
as §1

The target in test [15] is T10, ETV7 (Homo sapiens, UniProt Q9Y603 1-341).
T10 sequence: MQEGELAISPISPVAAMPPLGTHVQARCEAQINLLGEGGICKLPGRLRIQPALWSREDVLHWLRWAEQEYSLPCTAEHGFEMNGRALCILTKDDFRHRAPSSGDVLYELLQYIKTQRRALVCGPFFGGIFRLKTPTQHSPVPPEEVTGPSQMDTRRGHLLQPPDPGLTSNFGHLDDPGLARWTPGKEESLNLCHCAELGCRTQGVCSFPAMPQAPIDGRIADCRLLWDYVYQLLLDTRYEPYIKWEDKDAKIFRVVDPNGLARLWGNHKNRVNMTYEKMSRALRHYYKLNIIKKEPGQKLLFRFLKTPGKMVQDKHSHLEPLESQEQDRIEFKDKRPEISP
As to conditions: protein: recombinant; tags: N-terminal GST; dsDNA, one strand shown. The method in brief:
as §1

For test [16], the target named is T11, ELF5 (Homo sapiens, UniProt Q9UKW6-2 1-255).
T11 sequence: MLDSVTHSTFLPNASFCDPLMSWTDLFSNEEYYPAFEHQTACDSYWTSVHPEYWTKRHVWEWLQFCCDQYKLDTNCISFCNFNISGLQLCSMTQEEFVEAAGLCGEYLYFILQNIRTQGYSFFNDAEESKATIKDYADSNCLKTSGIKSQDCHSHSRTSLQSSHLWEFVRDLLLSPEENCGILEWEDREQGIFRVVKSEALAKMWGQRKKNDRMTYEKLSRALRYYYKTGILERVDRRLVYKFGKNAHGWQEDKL
As to conditions: protein: recombinant; tags: N-terminal GST; dsDNA, one strand shown. In outline: as §1

The target in test [17] is T12, ETV3 (Homo sapiens, UniProt P41162-2 1-143).
T12 sequence: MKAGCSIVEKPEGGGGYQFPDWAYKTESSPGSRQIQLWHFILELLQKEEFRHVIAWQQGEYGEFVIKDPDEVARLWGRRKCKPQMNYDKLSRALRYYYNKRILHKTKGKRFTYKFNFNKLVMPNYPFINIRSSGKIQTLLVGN
As to conditions: protein: recombinant; tags: N-terminal GST; dsDNA, one strand shown. In outline: as §1

Test [18] concerns the target ETV6 (Homo sapiens, UniProt P41212 1-452). Particulars: protein: recombinant; tags: N-terminal GST; dsDNA, one strand shown. The method in brief:
as §1

Sequence of ETV5 (P41161 whole entry): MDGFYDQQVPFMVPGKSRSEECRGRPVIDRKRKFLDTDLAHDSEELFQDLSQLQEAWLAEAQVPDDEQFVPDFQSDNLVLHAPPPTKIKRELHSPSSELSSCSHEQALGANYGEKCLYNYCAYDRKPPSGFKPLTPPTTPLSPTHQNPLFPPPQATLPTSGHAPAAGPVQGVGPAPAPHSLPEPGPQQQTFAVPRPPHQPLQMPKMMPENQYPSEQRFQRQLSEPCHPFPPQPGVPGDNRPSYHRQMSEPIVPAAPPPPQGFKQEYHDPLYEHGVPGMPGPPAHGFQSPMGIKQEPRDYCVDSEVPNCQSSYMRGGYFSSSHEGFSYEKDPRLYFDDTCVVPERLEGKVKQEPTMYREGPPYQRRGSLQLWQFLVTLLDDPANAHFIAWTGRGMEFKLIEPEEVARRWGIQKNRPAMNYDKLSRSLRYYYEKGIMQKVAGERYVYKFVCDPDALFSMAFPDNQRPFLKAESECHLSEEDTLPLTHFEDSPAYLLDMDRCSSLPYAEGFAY
Sequence of ETV1 (P50549 whole entry): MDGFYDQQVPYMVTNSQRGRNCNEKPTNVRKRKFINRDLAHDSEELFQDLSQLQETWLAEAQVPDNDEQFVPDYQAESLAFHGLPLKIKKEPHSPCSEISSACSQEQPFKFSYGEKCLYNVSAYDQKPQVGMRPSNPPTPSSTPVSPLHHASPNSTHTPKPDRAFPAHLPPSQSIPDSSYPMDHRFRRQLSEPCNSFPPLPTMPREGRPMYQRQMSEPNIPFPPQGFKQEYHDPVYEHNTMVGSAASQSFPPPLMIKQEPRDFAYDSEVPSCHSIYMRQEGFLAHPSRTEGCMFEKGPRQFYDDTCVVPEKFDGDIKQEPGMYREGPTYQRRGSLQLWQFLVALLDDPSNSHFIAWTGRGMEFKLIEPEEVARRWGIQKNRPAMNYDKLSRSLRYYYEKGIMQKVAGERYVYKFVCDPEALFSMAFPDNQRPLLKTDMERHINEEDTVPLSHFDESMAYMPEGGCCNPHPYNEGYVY
Sequence of CRX (O43186 whole entry): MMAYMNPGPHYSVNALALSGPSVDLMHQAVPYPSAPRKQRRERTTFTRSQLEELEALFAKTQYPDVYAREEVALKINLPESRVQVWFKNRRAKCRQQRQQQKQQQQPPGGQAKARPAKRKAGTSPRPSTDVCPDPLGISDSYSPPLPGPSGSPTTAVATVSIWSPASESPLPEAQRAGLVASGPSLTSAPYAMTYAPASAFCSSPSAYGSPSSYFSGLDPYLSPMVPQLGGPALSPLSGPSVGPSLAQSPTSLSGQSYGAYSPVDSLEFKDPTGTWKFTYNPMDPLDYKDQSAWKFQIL
Sequence of ETV6 (P41212 whole entry): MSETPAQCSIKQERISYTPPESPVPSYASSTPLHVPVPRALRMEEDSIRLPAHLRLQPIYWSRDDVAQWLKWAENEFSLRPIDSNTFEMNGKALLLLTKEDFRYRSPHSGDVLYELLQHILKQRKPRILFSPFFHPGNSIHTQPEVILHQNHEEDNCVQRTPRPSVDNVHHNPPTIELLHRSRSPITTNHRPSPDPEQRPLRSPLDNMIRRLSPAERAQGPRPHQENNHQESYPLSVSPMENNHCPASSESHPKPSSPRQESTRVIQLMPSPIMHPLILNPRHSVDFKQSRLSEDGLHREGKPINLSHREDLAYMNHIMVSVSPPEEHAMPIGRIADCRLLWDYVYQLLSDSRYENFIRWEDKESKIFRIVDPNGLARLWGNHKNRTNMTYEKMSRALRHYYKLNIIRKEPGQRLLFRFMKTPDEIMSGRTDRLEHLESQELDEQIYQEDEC
Sequence of HSF1 (Q00613 whole entry): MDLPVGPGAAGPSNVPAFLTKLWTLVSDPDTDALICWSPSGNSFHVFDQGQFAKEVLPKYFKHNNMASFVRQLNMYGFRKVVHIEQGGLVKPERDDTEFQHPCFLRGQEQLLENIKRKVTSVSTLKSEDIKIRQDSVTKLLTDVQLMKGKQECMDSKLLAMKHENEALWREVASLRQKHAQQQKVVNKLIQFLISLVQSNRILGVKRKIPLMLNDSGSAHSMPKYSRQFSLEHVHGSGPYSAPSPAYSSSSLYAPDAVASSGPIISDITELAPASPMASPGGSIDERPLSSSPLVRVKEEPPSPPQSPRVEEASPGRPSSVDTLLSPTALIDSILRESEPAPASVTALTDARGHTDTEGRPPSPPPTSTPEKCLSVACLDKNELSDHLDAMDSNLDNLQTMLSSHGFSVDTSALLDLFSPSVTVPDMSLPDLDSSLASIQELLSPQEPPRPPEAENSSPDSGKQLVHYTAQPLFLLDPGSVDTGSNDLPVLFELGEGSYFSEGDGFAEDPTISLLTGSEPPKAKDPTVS
Sequence of ELF4 (Q99607 whole entry): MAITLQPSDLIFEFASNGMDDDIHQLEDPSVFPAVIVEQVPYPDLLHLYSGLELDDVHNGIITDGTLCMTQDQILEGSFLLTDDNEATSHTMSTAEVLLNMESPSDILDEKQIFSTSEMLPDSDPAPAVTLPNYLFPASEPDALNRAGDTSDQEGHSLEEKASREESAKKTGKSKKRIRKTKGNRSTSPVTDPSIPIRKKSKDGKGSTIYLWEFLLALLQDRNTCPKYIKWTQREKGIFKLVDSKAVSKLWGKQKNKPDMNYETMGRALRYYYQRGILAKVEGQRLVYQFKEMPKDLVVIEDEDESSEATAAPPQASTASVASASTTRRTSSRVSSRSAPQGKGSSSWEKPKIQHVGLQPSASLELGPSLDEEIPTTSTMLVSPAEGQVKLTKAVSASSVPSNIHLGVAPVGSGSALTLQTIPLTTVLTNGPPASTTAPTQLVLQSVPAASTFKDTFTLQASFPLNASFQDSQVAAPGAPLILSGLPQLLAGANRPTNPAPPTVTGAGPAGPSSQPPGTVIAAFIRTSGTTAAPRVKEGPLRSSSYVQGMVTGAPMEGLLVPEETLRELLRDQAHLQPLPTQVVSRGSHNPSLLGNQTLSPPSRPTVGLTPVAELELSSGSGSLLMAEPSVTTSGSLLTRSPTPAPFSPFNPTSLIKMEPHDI

With ATTCAC, the binding signal in test [1] is 1.23 fold enrichment (6-mer frequency, TF over GST control); in [2] it was 1.21 fold enrichment (6-mer frequency, TF over GST control); in test [3], 1.13 fold enrichment (6-mer frequency, TF over GST control); in [4] it was 1.1 fold enrichment (6-mer frequency, TF over GST control); in test [5], 1.31 fold enrichment (6-mer frequency, TF over GST control); in [6], 1.35 fold enrichment (6-mer frequency, TF over GST control). Besides, the binding signal in [7] was 1.21 fold enrichment (6-mer frequency, TF over GST control); in test [8] it was 1.27 fold enrichment (6-mer frequency, TF over GST control); in test [9] it was 1.14 fold enrichment (6-mer frequency, TF over GST control); in test [10], 1.29 fold enrichment (6-mer frequency, TF over GST control); in test [11] it was 1.21 fold enrichment (6-mer frequency, TF over GST control); in test [12], 1.21 fold enrichment (6-mer frequency, TF over GST control). Also, the binding signal in [13] is 1.29 fold enrichment (6-mer frequency, TF over GST control); in test [14], 1.21 fold enrichment (6-mer frequency, TF over GST control); in [15], 1.24 fold enrichment (6-mer frequency, TF over GST control); in [16], 1.19 fold enrichment (6-mer frequency, TF over GST control); in test [17] it was 1.23 fold enrichment (6-mer frequency, TF over GST control); in test [18], 1.17 fold enrichment (6-mer frequency, TF over GST control).
